NTR1 ag: agonists of human neurotensin receptor NTR1. P30989. NTR1-U2OS beta-arrestin-GFP spot imaging, agonist mode. activation, % at 20 µM. hit rate 0.17% among 330,000. AID 493036;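 active = activation at or above 40% of the spot to cytoplasm intensity ratio, with at least 20 cells analyzed; inconclusive = wells under 20 cells, flagged as cytotoxic or low count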;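 also: 0% = DMSO without peptide and 100% = 100 nM NTR1 peptide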
Target sequence (P30989 whole entry, looked up): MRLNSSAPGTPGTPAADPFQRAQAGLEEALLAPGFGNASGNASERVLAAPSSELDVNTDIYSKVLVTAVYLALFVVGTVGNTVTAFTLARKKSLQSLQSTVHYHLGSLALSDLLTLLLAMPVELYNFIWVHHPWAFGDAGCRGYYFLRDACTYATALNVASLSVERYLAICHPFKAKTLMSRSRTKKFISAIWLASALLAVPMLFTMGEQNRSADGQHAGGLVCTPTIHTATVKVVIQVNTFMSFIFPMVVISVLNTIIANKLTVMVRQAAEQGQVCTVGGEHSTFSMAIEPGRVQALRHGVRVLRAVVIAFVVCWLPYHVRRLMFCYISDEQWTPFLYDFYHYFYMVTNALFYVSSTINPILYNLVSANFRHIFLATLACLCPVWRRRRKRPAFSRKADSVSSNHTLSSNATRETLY
Cardio protect: protects H9c2 cardiomyocytes from peroxide injury. H2O2 injury protection, ATPLite, 2 h. protection from H2O2 cell death, % at 20 µM. hit rate 0.63% among 360,000;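 active = compounds giving at least 50% protection of heart cells from peroxide-induced death in the single-dose screen, raw or plate-pattern-corrected value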;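 also: 0% = DMSO wells with peroxide and 100% = DMSO wells without peroxide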
ALR H2O2 inh: human ALR oxidase inhibition via reduced H2O2. P55789. purified ALR, DTT oxidation, H2O2 HRP-luminol luminescence. inhibition, % (no concentration beside the values). hit rate 3.8% among 290,000;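 active = mean replicate inhibition above about 79%, with every replicate also reaching it, limit read from the data; inconclusive = only one of the two criteria met; inactive = mean below limit and not every replicate reaching it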
SUMO HTRF inh: SUMOylation inhibition. HTRF SUMOylation assay, SAE1/SAE2 + UBC9, in vitro. AID 2006. hit rate 0.36% among 290,000. inhibition, % at 35 µM; in the data active = inhibition above about 50%, passing the limit was not always enough; inconclusive = no clear call, values can overlap the other calls
An asterisk follows results filed as active; u = inconclusive; x = no result shown. This is a sample that favours compounds with a hit; in the whole collection about 3.9% have one here.

SMILES | NTR1 ag | Cardio protect | ALR H2O2 inh | SUMO HTRF inh
CCOC(=O)/C=C/C(=O)Nc1ccc(-c2nnc3n2CCCCC3)cc1 | -2 | 7 | -5 | 14
Cc1ncc(CO)c(CO)c1O | 0 | 12 | 0 | x
O=C(Nc1ccc2[nH]ncc2c1)c1ccccc1 | 0 | -16 | -7 | 14
O=C(C1CCC(C(=O)N2CCc3ccccc32)CC1)N1CCc2ccccc21 (stereo not given) | 2 | -10 | -5 | -7
COc1ccccc1-c1nnc(SCC(=O)Nc2ccc(N3CCOCC3)cc2)n1N | -1 | -1 | 29 | x
O=C(NCCc1ccccc1)c1cc(-c2ccncc2)nc2ccc(S(=O)(=O)N3CCOCC3)cc12 | -1 | -2 | -1 | 28
COc1cccc(NC(=O)N2CCN(c3cccc(C)c3)C(C)C2)c1 (stereo not given) | 1 | -20 | 99* | 3
Nc1ccccc1OCCOc1ccccc1N | 0 | 2 | 8 | 19
CC1(C)CC(=O)C2=C(C1)Nc1ccccc1NC2c1cc(Cl)ccc1O (stereo not given) | 3 | -5 | x | 13
Cc1c([C@H]2[C@@H](CC#N)C2(C)C)c2ccccc2n1C | 2 | 6 | 97* | -15
COCCCNC(=S)NNC(=S)Nc1cccc(Cl)c1 | -1 | -3 | 78* | -7
Cc1cc(=O)[nH]c(SCC(=O)Nc2ccc(C)c(S(=O)(=O)N3CCCCC3)c2)n1 | 0 | 6 | 71 | 20
NS(=O)(=O)c1ccc(SCc2ccccc2)nc1 | 0 | -5 | -1 | x
CN1C(=O)c2cccc3c(S(=O)(=O)NCCc4ccccc4)ccc1c23 | -1 | -4 | -5 | 56*
CC(C(=O)NC1CCCC1)N(C(=O)Cn1nnc(-c2ccc(F)cc2)n1)c1ccccc1F (stereo not given) | 1 | 64* | -3 | 4
Nc1nnc(SCC(=O)N2CCN(c3ccccc3)CC2)n1-c1ccccc1 | -3 | -3 | 98* | 2
O=C(O)C1Nc2c(O)cc(Cl)c([N+](=O)[O-])c2C2C=CCC12 (stereo not given) | -1 | 10 | 64 | 99*
CC(=O)Nc1ccc(N2C(=O)CSC2c2ccccc2[N+](=O)[O-])cc1 (stereo not given) | 0 | -5 | 98* | 14
O=C(Nc1ccc(Br)cc1)c1ccc(N2C(=O)C3CC=C(Cl)CC3C2=O)cc1 (stereo not given) | 1 | -11 | -10 | 53*
COCCn1c(SCC(=O)Nc2cccc(F)c2)nc2c(c1=O)SCC2 | 1 | -3 | 99* | 4
COCCNC(=S)Nc1ccc(N2CCCCC2)cc1 | 0 | -4 | 99* | 0
Cc1ccc(C(c2c(O)nc3n(c2=O)CCS3)c2c(O)nc3n(c2=O)CCS3)cc1 | 5 | 1 | 97* | 2
CCn1c(=O)c(=O)[nH]c2cc(C(=O)NC(C)c3ccc(S(N)(=O)=O)cc3)ccc21 (stereo not given) | 0 | -5 | 97* | 23
CN1C(=O)C2(C(C#N)=C(N)N(c3cc(Cl)cc(Cl)c3)C3=C2C(=O)CC(C)(C)C3)c2ccccc21 (stereo not given) | 0 | 16 | -3 | 18
NCCCCCc1nnc(SCc2cccc(Cl)c2)o1 | 1 | 10 | -9 | -5
SMILES | NTR1 ag | Cardio protect | ALR H2O2 inh | SUMO HTRF inh
CCC(=NCc1ccco1)c1c(C(F)(F)F)[nH]n(-c2nc3ccccc3s2)c1=O | 2 | -12 | 86* | 5
Oc1ccc(Nc2nc(-c3ccccc3O)nc3ccccc23)cc1 | 33 | 23 | 50 | 7
Cc1ccc(C2Nc3ccccc3NC3=C2C(=O)CC(C)(C)C3)c(O)c1 (stereo not given) | 1 | -9 | 63 | 25
O=c1[nH]n(-c2ccc(Cl)cc2)c2ncccc12 | 1 | -2 | 99* | -9
Oc1ccc(-c2nc3ncccn3c2Nc2ccc3c(c2)OCO3)cc1 | -2 | 9 | 99* | 13
NNC(=O)c1cc2ccccc2cc1O | 0 | 65* | 2 | -5
COc1ccc(C(=O)Nc2ccc(N3CCCC3)cc2)cc1 | 0 | -2 | 20 | 4
CC(=O)NN1C(=O)/C(=C/c2ccc(C(C)C)cc2)SC1=S | 0 | -5 | 98* | -22
Cc1ccn2cc(-c3cccc(S(=O)(=O)N4CC(C)OC(C)C4)c3)nc2c1 (stereo not given) | 2 | 2 | 97* | 12
COC(=O)c1c(NC(=O)/C=C/c2ccco2)sc2c1CCC2 | 6 | -1 | 92* | 26
COc1cc(NC(=O)CN(c2ccc(C)cc2)S(=O)(=O)c2c(C)n[nH]c2C)cc(OC)c1 | -3 | -2 | 3 | -30
CCN(CC)CCCNC(=O)C(C)n1c2ccccc2c2nc(=O)cc(C)n21 (stereo not given) | 2 | -8 | -2 | -3
COC(=O)CCC(=O)Nc1c(C)n(C)n(-c2ccccc2)c1=O | 1 | -8 | 4 | 4

Source: PubChem BioAssay
